Source: PubChem BioAssay (NCATS)
Results filed as inconclusive are left out. The source made the active and inactive calls. Calls follow the shape of the dose curve; as a rule, active = well fitted curve in the direction sought with a large enough effect; inconclusive = small, poorly fitted or top-dose-only effect, or another doubt; inactive = no such curve, though single readings can be large; an effect the other way counts as inactive or inconclusive.

How the values were obtained:
[1] = target: ATP-dependent 6-phosphofructokinase (Trypanosoma brucei brucei) (UniProt O15648); experiment: qHTS Assay to Find Inhibitors of T. brucei phosphofructokinase: hit validation (AID 492961);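 also: luminescence reports ADP formed as PFK phosphorylates fructose-6-phosphate with ATP; % is scaled to controls: 0 for no effect and ±100 for the full control effect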
Chain of ATP-dependent 6-phosphofructokinase (Trypanosoma brucei brucei) (O15648 whole entry, looked up): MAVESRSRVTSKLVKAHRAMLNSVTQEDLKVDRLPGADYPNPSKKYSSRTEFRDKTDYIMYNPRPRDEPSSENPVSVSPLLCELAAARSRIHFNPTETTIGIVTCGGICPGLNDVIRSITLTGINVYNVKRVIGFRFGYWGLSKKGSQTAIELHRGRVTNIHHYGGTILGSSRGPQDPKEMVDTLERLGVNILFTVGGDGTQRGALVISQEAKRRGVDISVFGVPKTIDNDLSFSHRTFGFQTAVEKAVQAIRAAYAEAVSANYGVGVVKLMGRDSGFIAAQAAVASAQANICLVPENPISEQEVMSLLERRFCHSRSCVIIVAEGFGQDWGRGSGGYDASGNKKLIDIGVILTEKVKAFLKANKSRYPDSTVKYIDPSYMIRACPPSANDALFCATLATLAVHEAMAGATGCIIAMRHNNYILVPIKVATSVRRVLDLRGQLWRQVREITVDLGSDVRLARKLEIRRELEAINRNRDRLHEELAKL
Summary of the method: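 Measures ADP output of PFK (1.25 nM) at 0.1 mM ATP, 0.5 mM F6P, pH 8.0 TEA buffer with 5 mM MgCl2. No-enzyme wells define full inhibition; uninhibited enzyme wells define zero.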

[2] = qHTS profiling for inhibitors of Plasmodium falciparum proliferation (AID 504749);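 also: 0% = DMSO vehicle and full inhibition = artemisinin control; nearly all actives have a fitted effect of over 60% in size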; conditions: P. falciparum in erythrocytes, SYBR Green DNA, 72 h
Summary of the method: (§1)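 Three-day growth assay of blood-stage parasites in erythrocytes (0.3% parasitemia, 2.5% hematocrit) at 37 C, 5% CO2, quantified by SYBR Green DNA staining after overnight detergent lysis.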

3D7 = experiment: as above; conditions: P. falciparum in erythrocytes, SYBR Green DNA, 72 h; series mostly up to 28.7 µM
Summary of the method: as §1

7G8 = experiment: as above; conditions: P. falciparum in erythrocytes, SYBR Green DNA, 72 h; series mostly up to 28.7 µM
Summary of the method: as §1

AS120 = experiment: as above; conditions: P. falciparum in erythrocytes, SYBR Green DNA, 72 h; series mostly up to 28.7 µM
Summary of the method: as §1

ATS189 = experiment: as above; conditions: P. falciparum in erythrocytes, SYBR Green DNA, 72 h; series mostly up to 28.7 µM
Summary of the method: as §1

CP185 = experiment: as above; conditions: P. falciparum in erythrocytes, SYBR Green DNA, 72 h; series mostly up to 28.7 µM
Summary of the method: as §1

CP191 = experiment: as above; conditions: P. falciparum in erythrocytes, SYBR Green DNA, 72 h; series mostly up to 28.7 µM
Summary of the method: as §1

CP192 = experiment: as above; conditions: P. falciparum in erythrocytes, SYBR Green DNA, 72 h; series mostly up to 28.7 µM
Summary of the method: as §1

CP194 = experiment: as above; conditions: P. falciparum in erythrocytes, SYBR Green DNA, 72 h; series mostly up to 28.7 µM
Summary of the method: as §1

CP201 = experiment: as above; conditions: P. falciparum in erythrocytes, SYBR Green DNA, 72 h; series mostly up to 28.7 µM
Summary of the method: as §1

CP203 = experiment: as above; conditions: P. falciparum in erythrocytes, SYBR Green DNA, 72 h; series mostly up to 28.7 µM
Summary of the method: as §1

CP247 = experiment: as above; conditions: P. falciparum in erythrocytes, SYBR Green DNA, 72 h; series mostly up to 28.7 µM
Summary of the method: as §1

CP286 = experiment: as above; conditions: P. falciparum in erythrocytes, SYBR Green DNA, 72 h; series mostly up to 28.7 µM
Summary of the method: as §1

CP291 = experiment: as above; conditions: P. falciparum in erythrocytes, SYBR Green DNA, 72 h; series mostly up to 28.7 µM
Summary of the method: as §1

CP305 = experiment: as above; conditions: P. falciparum in erythrocytes, SYBR Green DNA, 72 h; series mostly up to 28.7 µM
Summary of the method: as §1

DFO2036 = experiment: as above; conditions: P. falciparum in erythrocytes, SYBR Green DNA, 72 h; series mostly up to 28.7 µM
Summary of the method: as §1

DIV30 = experiment: as above; conditions: P. falciparum in erythrocytes, SYBR Green DNA, 72 h; series mostly up to 28.7 µM
Summary of the method: as §1

HB3 = experiment: as above; conditions: P. falciparum in erythrocytes, SYBR Green DNA, 72 h; series mostly up to 28.7 µM
Summary of the method: as §1

P94_40 = experiment: as above; conditions: P. falciparum in erythrocytes, SYBR Green DNA, 72 h; series mostly up to 28.7 µM
Summary of the method: as §1

[3] = at 28.7 µM (top of the series), parasite line A
[4] = at 28.7 µM (top of the series), parasite line B

CCCC[C@H]1C(=O)N(c2ccccc2)N(c2ccc(O)cc2)C1=O
inactive: Potency [1] | activity, negative = inhibition ([2]; at 12.8 µM (top of the series), parasite line A) -7.31% | activity, negative = inhibition ([2]; at 12.8 µM (top of the series), parasite line B) 3.99% | Potency (3D7) | Potency (7G8) | Potency (AS120) | Potency (ATS189) | Potency (CP185) | Potency (CP191) | Potency (CP192) | Potency (CP194) | Potency (CP201) | Potency (CP203) | Potency (CP247) | Potency (CP286) | Potency (CP291) | Potency (CP305) | Potency (DFO2036) | Potency (DIV30) | Potency (HB3) | Potency (P94_40)

CO/N=C(/C(=O)N[C@@H]1C(=O)N2C(C(=O)O)=C(C[n+]3ccc(N)n3CCO)CS[C@H]12)c1csc(N)n1
inactive: Potency [1] | activity, negative = inhibition [2, 3] 0.303% | activity, negative = inhibition [2, 4] 9.51% | Potency (3D7) | Potency (7G8) | Potency (AS120) | Potency (ATS189) | Potency (CP185) | Potency (CP191) | Potency (CP192) | Potency (CP194) | Potency (CP201) | Potency (CP203) | Potency (CP247) | Potency (CP286) | Potency (CP291) | Potency (CP305) | Potency (DFO2036) | Potency (DIV30) | Potency (HB3) | Potency (P94_40)

CCCCN1CC(O)C(O)C(O)C1CO (stereo not given)
inactive: Potency [1] | activity, negative = inhibition [2, 3] 0.477% | activity, negative = inhibition [2, 4] 1.06% | Potency (3D7) | Potency (7G8) | Potency (AS120) | Potency (ATS189) | Potency (CP185) | Potency (CP191) | Potency (CP192) | Potency (CP194) | Potency (CP201) | Potency (CP203) | Potency (CP247) | Potency (CP286) | Potency (CP291) | Potency (CP305) | Potency (DFO2036) | Potency (DIV30) | Potency (HB3) | Potency (P94_40)

O=c1[nH]c(=O)n(C2C[C@H](O)[C@@H](CO)O2)cc1C(F)(F)F (stereo not given in full)
inactive: Potency [1] | activity, negative = inhibition [2, 3] -3.45% | activity, negative = inhibition [2, 4] -4.14% | Potency (3D7) | Potency (7G8) | Potency (AS120) | Potency (ATS189) | Potency (CP185) | Potency (CP191) | Potency (CP192) | Potency (CP194) | Potency (CP201) | Potency (CP203) | Potency (CP247) | Potency (CP286) | Potency (CP291) | Potency (CP305) | Potency (DFO2036) | Potency (DIV30) | Potency (HB3) | Potency (P94_40)

Cc1cn([C@H]2CC(F)[C@@H](CO)O2)c(=O)[nH]c1=O (stereo not given in full)
inactive: Potency [1] | activity, negative = inhibition [2, 3] 6.21% | activity, negative = inhibition [2, 4] 4.03% | Potency (3D7) | Potency (7G8) | Potency (AS120) | Potency (ATS189) | Potency (CP185) | Potency (CP191) | Potency (CP192) | Potency (CP194) | Potency (CP201) | Potency (CP203) | Potency (CP247) | Potency (CP286) | Potency (CP291) | Potency (CP305) | Potency (DFO2036) | Potency (DIV30) | Potency (HB3) | Potency (P94_40)

CNC1C(O)C(OC2C(N)CC(N)C(OC3OC(CN)=CCC3N)C2O)OCC1(C)O (stereo not given)
inactive: Potency [1] | activity, negative = inhibition [2, 3] 16.7% | activity, negative = inhibition [2, 4] -10.7% | Potency (3D7) | Potency (7G8) | Potency (AS120) | Potency (ATS189) | Potency (CP185) | Potency (CP191) | Potency (CP192) | Potency (CP194) | Potency (CP201) | Potency (CP203) | Potency (CP247) | Potency (CP286) | Potency (CP291) | Potency (CP305) | Potency (DFO2036) | Potency (DIV30) | Potency (HB3) | Potency (P94_40)

CC1CCC(C(C)C)C(O)C1 (stereo not given)
inactive: Potency [1] | activity, negative = inhibition [2, 3] 7.33% | activity, negative = inhibition [2, 4] 4.66% | Potency (3D7) | Potency (7G8) | Potency (AS120) | Potency (ATS189) | Potency (CP185) | Potency (CP191) | Potency (CP192) | Potency (CP194) | Potency (CP201) | Potency (CP203) | Potency (CP247) | Potency (CP286) | Potency (CP291) | Potency (CP305) | Potency (DFO2036) | Potency (DIV30) | Potency (HB3) | Potency (P94_40)

CC[C@@H](C)C(N)C(=O)O (stereo not given in full)
inactive: Potency [1] | activity, negative = inhibition [2, 3] 6.94% | activity, negative = inhibition [2, 4] 2.73% | Potency (3D7) | Potency (7G8) | Potency (AS120) | Potency (ATS189) | Potency (CP185) | Potency (CP191) | Potency (CP192) | Potency (CP194) | Potency (CP201) | Potency (CP203) | Potency (CP247) | Potency (CP286) | Potency (CP291) | Potency (CP305) | Potency (DFO2036) | Potency (DIV30) | Potency (HB3) | Potency (P94_40)

O=c1ccn(C2OC(COP(=O)(O)OC3C(CO)OC(n4ccc(=O)[nH]c4=O)C3O)C(O)C2O)c(=O)[nH]1 (stereo not given)
inactive: Potency [1] | activity, negative = inhibition [2, 3] 0.515% | activity, negative = inhibition [2, 4] 10.1% | Potency (3D7) | Potency (7G8) | Potency (AS120) | Potency (ATS189) | Potency (CP185) | Potency (CP191) | Potency (CP192) | Potency (CP194) | Potency (CP201) | Potency (CP203) | Potency (CP247) | Potency (CP286) | Potency (CP291) | Potency (CP305) | Potency (DFO2036) | Potency (DIV30) | Potency (HB3) | Potency (P94_40)

C=C1[C@@H]2CC[C@H](C2)C1(C)C
inactive: Potency [1] | activity, negative = inhibition [2, 3] 10.4% | activity, negative = inhibition [2, 4] -2.91% | Potency (3D7) | Potency (7G8) | Potency (AS120) | Potency (ATS189) | Potency (CP185) | Potency (CP191) | Potency (CP192) | Potency (CP194) | Potency (CP201) | Potency (CP203) | Potency (CP247) | Potency (CP286) | Potency (CP291) | Potency (CP305) | Potency (DFO2036) | Potency (DIV30) | Potency (HB3) | Potency (P94_40)
